In ChEMBL document CHEMBL2218924, “A broad activity screen in support of a chemogenomic map for kinase signalling research and drug discovery” (Biochem J, 2013):

Each compound was assayed against Receptor-interacting serine/threonine-protein kinase 2 (Homo sapiens) (UniProt O43353). Details: at 10 µM.
Chain of Receptor-interacting serine/threonine-protein kinase 2 (Homo sapiens) (O43353 whole entry): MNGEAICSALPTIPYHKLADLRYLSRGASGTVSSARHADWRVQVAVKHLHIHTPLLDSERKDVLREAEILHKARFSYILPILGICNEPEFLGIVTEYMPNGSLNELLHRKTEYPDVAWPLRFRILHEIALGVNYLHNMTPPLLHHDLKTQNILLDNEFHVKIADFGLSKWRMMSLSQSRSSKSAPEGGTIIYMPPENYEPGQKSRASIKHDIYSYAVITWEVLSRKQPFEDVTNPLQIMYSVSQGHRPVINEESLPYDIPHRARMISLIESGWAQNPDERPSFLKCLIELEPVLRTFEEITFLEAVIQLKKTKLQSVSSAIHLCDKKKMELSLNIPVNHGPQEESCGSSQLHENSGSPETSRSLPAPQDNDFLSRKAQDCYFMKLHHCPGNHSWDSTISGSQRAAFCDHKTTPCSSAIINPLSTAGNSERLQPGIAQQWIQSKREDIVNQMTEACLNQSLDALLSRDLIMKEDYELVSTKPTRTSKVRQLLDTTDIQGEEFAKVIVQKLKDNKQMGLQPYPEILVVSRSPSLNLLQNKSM
Compound O=c1cc(N2CCOCC2)oc2c(-c3ccccc3)cccc12 has a residual activity of 74%.
O=C1Cc2c([nH]c3ccc([N+](=O)[O-])cc23)-c2ccccc2N1 gave a residual activity of 23%.
O=c1c(-c2ccc(F)cc2)c(-c2ccncc2)[nH]n1-c1ccc(Cl)cc1 showed a residual activity of 19%.
NC(=O)c1cccc(-c2cc(Nc3ccc(OC(F)(F)F)cc3)ncn2)c1 showed a residual activity of 56%.
Work on c1ccc(-c2cnc(Nc3ccc(OCCN4CCCC4)cc3)s2)cc1 yielded a residual activity of 17%.
Compound CSc1nc(-c2ccc(F)cc2)c(-c2ccnc(NC(C)c3ccccc3)c2)[nH]1 (stereo unspecified) has a residual activity of 30%.
In the case of Oc1cccc(-c2nc(N3CCOCC3)c3oc4ncccc4c3n2)c1, the residual activity is reported as 86%.
With CCN1/C(=C/C(C)=O)Sc2ccc(OC)cc21 the residual activity was 60%.
COc1cc2c(cc1OC)-c1n[nH]c(Nc3cccc(F)c3)c1C2 was tested, and the residual activity was 17%.
For O=C(Nc1ccc(Cl)cc1)c1ccccc1NCc1ccncc1, the residual activity was 78%.
With O=C1NC(=O)C(c2cn(CCCn3ccnc3)c3ccccc23)=C1Nc1ccccc1 the residual activity was 77%.
With O=C(NC(NC(=S)Nc1ccc(F)c([N+](=O)[O-])c1)C(Cl)(Cl)Cl)C(c1ccccc1)c1ccccc1 (stereo unspecified) the residual activity was 92%.
For O=C1C(Cl)=C(N2C(=O)CCC2=O)C(=O)c2ccccc21, the residual activity was 95%.
In the case of CC(C)c1nn(-c2c(Cl)cccc2Cl)c2nc(Cc3ccc(OCCO)cc3)[nH]c(=O)c12, the residual activity is reported as 83%.
In the case of COc1ccc2c(c1)c(C1=C(c3c[nH]c4ccccc34)C(=O)NC1=O)cn2CCCN(C)C, the residual activity is reported as 64%.
In the case of O=C1NC(=O)C(c2c[nH]c3ccccc23)=C1c1c[nH]c2ccccc12, the residual activity is reported as 74%.
COc1ccc(-c2cnc3c(-c4ccsc4)cnn3c2)cc1 was tested, and the residual activity was 92%.
In the case of CCCCc1c(-c2ccc(O)cc2)[nH]c2nccnc12, the residual activity is reported as 30%.
O=C(c1cc2cc(O)ccc2[nH]1)c1cc2cc(O)ccc2[nH]1 was tested, and the residual activity was 6%.
In the case of Fc1ccc(-c2nc3n(c2-c2ccncc2)CCS3)cc1, the residual activity is reported as 24%.

Each compound was assayed against Rho-associated protein kinase 1 (Homo sapiens) (UniProt Q13464). Details: at 1 µM.
Chain of Rho-associated protein kinase 1 (Homo sapiens) (Q13464 2-1354 limits assumed): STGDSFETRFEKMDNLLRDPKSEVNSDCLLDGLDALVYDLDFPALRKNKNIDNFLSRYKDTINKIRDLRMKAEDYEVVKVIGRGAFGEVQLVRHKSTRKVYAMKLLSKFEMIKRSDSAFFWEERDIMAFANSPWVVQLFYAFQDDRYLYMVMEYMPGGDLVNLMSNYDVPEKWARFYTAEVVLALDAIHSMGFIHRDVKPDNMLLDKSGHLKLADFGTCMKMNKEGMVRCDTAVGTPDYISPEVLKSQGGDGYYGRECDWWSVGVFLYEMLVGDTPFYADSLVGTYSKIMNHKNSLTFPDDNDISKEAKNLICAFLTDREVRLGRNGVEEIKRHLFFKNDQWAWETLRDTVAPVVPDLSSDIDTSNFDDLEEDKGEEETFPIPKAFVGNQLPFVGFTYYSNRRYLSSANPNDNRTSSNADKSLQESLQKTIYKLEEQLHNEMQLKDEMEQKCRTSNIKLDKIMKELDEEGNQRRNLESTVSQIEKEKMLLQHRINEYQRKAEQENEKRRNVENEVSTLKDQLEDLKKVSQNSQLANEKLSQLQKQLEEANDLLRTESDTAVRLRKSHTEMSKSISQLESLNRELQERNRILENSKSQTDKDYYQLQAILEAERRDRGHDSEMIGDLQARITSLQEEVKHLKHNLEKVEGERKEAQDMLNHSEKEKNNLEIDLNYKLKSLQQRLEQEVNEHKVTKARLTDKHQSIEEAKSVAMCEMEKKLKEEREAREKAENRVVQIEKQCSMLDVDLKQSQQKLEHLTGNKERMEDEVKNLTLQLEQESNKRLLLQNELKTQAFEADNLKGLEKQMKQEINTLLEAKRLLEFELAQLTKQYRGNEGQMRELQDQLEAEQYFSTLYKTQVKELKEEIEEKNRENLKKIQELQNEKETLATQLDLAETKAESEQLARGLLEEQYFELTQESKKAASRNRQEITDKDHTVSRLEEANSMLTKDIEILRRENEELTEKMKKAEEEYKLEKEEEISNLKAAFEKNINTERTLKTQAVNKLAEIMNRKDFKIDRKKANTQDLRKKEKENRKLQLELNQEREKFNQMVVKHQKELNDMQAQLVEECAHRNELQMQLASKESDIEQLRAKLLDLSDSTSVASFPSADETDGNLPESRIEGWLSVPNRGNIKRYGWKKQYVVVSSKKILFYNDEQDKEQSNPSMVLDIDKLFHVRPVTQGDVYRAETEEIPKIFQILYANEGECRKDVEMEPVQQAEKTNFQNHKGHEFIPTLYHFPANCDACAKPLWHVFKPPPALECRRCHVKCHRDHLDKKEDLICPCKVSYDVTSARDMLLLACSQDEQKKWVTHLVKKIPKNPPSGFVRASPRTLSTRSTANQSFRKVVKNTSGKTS
Compound O=C1Cc2c([nH]c3ccc([N+](=O)[O-])cc23)-c2ccccc2N1 has a residual activity of 107%.
With O=c1c(-c2ccc(F)cc2)c(-c2ccncc2)[nH]n1-c1ccc(Cl)cc1 the residual activity was 122%.
With COc1ccc(COc2ccc(Cc3cnc(N)nc3N)cc2OC)cc1 the residual activity was 112%.
Compound Oc1cccc(-c2nc(N3CCOCC3)c3oc4ncccc4c3n2)c1 has a residual activity of 123%.
Work on O=C1NC(=O)C(c2cn(CCCn3ccnc3)c3ccccc23)=C1Nc1ccccc1 yielded a residual activity of 120%.
Work on O=C(Nc1nc2ccccc2n1CCN1CCOCC1)c1cccc([N+](=O)[O-])c1 yielded a residual activity of 109%.
COc1ccc2c(c1)c(C1=C(c3c[nH]c4ccccc34)C(=O)NC1=O)cn2CCCN(C)C was tested, and the residual activity was 105%.
In the case of Fc1ccc(-c2nc3n(c2-c2ccncc2)CCS3)cc1, the residual activity is reported as 123%.

What follows are compounds tested against Rho-associated protein kinase 1 (Homo sapiens) (UniProt Q13464). Details: at 10 µM.
O=S(=O)(NCCNC/C=C/c1ccc(Br)cc1)c1cccc2cnccc12 showed a residual activity of 29%.
Compound c1ccc(-c2cnc(Nc3ccc(OCCN4CCCC4)cc3)s2)cc1 has a residual activity of 110%.
COc1ccc(COc2ccc(Cc3cnc(N)nc3N)cc2OC)cc1 showed a residual activity of 120%.
CSc1nc(-c2ccc(F)cc2)c(-c2ccnc(NC(C)c3ccccc3)c2)[nH]1 (stereo unspecified) showed a residual activity of 96%.
With N#C/C(=C\c1ccc(O)c(O)c1)C(=O)NCc1ccccc1 the residual activity was 123%.
For Oc1cccc(-c2nc(N3CCOCC3)c3oc4ncccc4c3n2)c1, the residual activity was 125%.
In the case of O=S(=O)(c1cccc2cnccc12)N1CCCNCC1, the residual activity is reported as 36%.
O=C1NC(=O)C(c2cn(CCCn3ccnc3)c3ccccc23)=C1Nc1ccccc1 was tested, and the residual activity was 121%.
O=C1C(Cl)=C(N2C(=O)CCC2=O)C(=O)c2ccccc21 gave a residual activity of 88%.
CC(C)N(CCC(=O)c1ccc2ccccc2c1)Cc1ccccc1 gave a residual activity of 133%.
O=C(Nc1nc2ccccc2n1CCN1CCOCC1)c1cccc([N+](=O)[O-])c1 was tested, and the residual activity was 106%.
With COc1ccc2c(c1)c(C1=C(c3c[nH]c4ccccc34)C(=O)NC1=O)cn2CCCN(C)C the residual activity was 124%.
O=C(c1cc2cc(O)ccc2[nH]1)c1cc2cc(O)ccc2[nH]1 was tested, and the residual activity was 72%.
